Results filed as inconclusive are left out. A call without a number means that no potency is given here. Activity calls are given as the source filed them. Calls follow the shape of the full dose curve.

The nature of the experiment: qHTS assay to identify small molecule agonists or antagonists of the thyroid stimulating hormone receptor (TSHR) signaling pathway - wild type cell line counter screen (AID 1259384). Particulars: HEK293 wild type, cAMP HTRF counter-screen; series mostly up to 92.4 µM; cAMP activity change: at the top concentration. The source says: U.S. Tox21 Program National Center for Advancing Translational Sciences [NCATS] NIH Chemical Genomics Center [NCGC] U.S. Environmental Protection Agency [EPA] National Institutes of Environmental Health Sciences [NIEHS] National Toxicology Program [NTP] U.S. Food and Drug Administration [FDA] Tox21 Assay Overview: TSHR is the receptor for thyrotropin (thyroid stimulating hormone or TSH), a member of the glycoprotein hormone family. TSH is released by the anterior pituitary gland and is the main regulator of thyroid gland growth and development. Upon binding circulating thyrotropin, a G-protein signal cascade activates adenylyl cyclase and […] cAMP concentration is increased. cAMP is a key second messenger involved extensively in cellular signal transduction pathways associated with the majority of G-protein coupled receptors (GPCRs). The activation of these GPCRs by neurotransmitters, lipids, nucleotides, peptides and hormones results in the activation or the inhibition of plasma membrane-bound adenylate cyclase through heterotrimeric G-proteins. A cell-based TSHR-Hek293 assay can be used to identify TSHR agonists. To eliminate the false positive compounds identified from screening a cell-based TSHR-Hek293 cell line, cAMP assay in a wild type Hek293 cells was used as a counter screening.
Tox21 Assay Protocol Summary: Hek293 cells (wild type) were dispensed at 800 cells/4 uL/well in 1536-well white plates using a Multidrop dispenser. After the assay plates were incubated at a 37 C/5% CO2 incubator for 18 hrs, 23 nL of compounds dissolved in DMSO, positive controls or DMSO only was transferred to the assay plate by a pin tool, followed by 1 ul medium containing Ro20-1724. After 30 min of incubation at room temperature, 2.5 ul/well of cAMP-d2 and 2.5 ul/well of anti-cAMP-cryptate were added respectively into the assay plates using a Flying Reagent Dispenser. The plates were incubated at room temperature for 1 hr. The fluorescence intensity in the plates was measured using an Envision plate reader. Each test compound was measured at 15 concentrations and in triplicates.
Background: Quantitative high-throughput screening tests each substance at several concentrations.
Take `NCCN`: the Potency result is “inactive”. Same read-out and setting: the value for `COC(=O)C(C)Oc1ccc(Oc2ncc(C(F)(F)F)cc2Cl)cc1` (stereo not given) was “inactive”; that for `CC(C)[N+](C)(CCOC(=O)C1c2ccccc2Oc2ccccc21)C(C)C` was “inactive”; that for `Brc1nc2ccccc2s1` was “inactive”. Consider `C=CC(C)(O)CCC=C(C)C` (stereo not given), for which the Potency result is “inactive”.

Turning to `CC(C)(Oc1ccc(Cl)cc1)C(=O)O`, the Potency result was “inactive”.

Consider `c1ccc2cc3ccccc3cc2c1`, for which the Potency result is “inactive”. The same measure, in the same setting: as for `CC1(C)O[C@@H]2C[C@H]3[C@@H]4C[C@H](F)C5=CC(=O)C=C[C@]5(C)[C@@]4(F)[C@@H](O)C[C@]3(C)[C@]2(C(=O)CO)O1`, the entry is “inactive”. In the case of `Clc1ccc(Sc2cc(Cl)c(Cl)cc2Cl)cc1`, the Potency entry is “inactive”. Take `O=C1CCc2ccccc2O1`: the Potency result is “inactive”. The same measure, in the same setting: as for `COC(=O)c1ccc(C)cc1`, the entry is “inactive”.

Take `CC(=O)Oc1ccc(C(c2ccc(OC(C)=O)cc2)c2ccccn2)cc1`: the Potency entry is “inactive”. The same measure, in the same setting: as for `CCCCCC1C(=O)CCC1CC(=O)OC` (stereo not given), the entry is “inactive”; as for `COc1ccc(-c2coc3cc(O)cc(O)c3c2=O)cc1`, “inactive”. For the compound `IC(I)I`, the Potency result was “inactive”.

With `[O-]/[N+](=N\O)c1ccccc1`, the Potency result is “inactive”.

On to `CC(=O)Oc1c(C)c(C)c2c(c1C)CC[C@@](C)(CCC[C@H](C)CCC[C@H](C)CCCC(C)C)O2`, for which the Potency entry was “inactive”. As to `CC(=O)OC(C)C`, the Potency entry was “inactive”. On the same count and under the same terms, as for `CC1(C)NC(=O)N(c2ccc([N+](=O)[O-])c(C(F)(F)F)c2)C1=O`, the entry is “inactive”. Still for that read-out and setting: as for `O=Cc1ccccc1C=O`, the entry is “inactive”; as for `OC[C@@H](O)[C@@H](O[C@@H]1O[C@H](CO)[C@H](O)[C@H](O)[C@H]1O)[C@H](O)[C@@H](O)CO`, “inactive”. Still for that read-out and setting: as for `CN(C)CCCN1c2ccccc2Sc2ccc(Cl)cc21`, the entry is “inactive”; as for `Cc1ccc([N+](=O)[O-])c(C)c1`, “inactive”; as for `C[C@]12CC[C@@H]3c4ccc(O)cc4CC[C@H]3[C@@H]1CC[C@@H]2O`, “inactive”.

Take `O=C(O)CCCC(=O)O`: the Potency entry was “inactive”. As to `O=C(O)COCCN1CCN(C(c2ccccc2)c2ccc(Cl)cc2)CC1` (stereo not given), the Potency entry is “inactive”. Take `C=CCOC(=O)C(=C)C`: the Potency entry was “inactive”.

As for `CC(C)=CCO`, the Potency entry is “inactive”.

With `C/C=C/C(=O)N(CC)c1ccccc1C`, the Potency result was “inactive”. With `c1ccc2c(c1)ccc1ncccc12`, the Potency entry was “inactive”. With `CN(Cc1cnc2nc(N)nc(N)c2n1)c1ccc(C(=O)N[C@@H](CCC(=O)O)C(=O)O)cc1`, the “cAMP activity change” value is 2.47% [at 42.5 µM, active compounds read high] (inactive). As for `CC(C)[C@@H]1CC[C@@H](C)CC1=O`, the Potency result was “inactive”. On the same count and under the same terms, as for `FC(F)(F)C(Cl)Br` (stereo not given), the entry is “inactive”.

For the compound `CCc1cccc2c3c([nH]c12)C(CC)(CC(=O)O)OCC3` (stereo not given), the Potency entry was “inactive”. For the compound `CCCOCCO`, the Potency entry was “inactive”. Take `Cc1ccc(C(C)(C)C)c(O)c1`: the Potency entry is “inactive”.

Regarding `C=CC(=O)OCCCC`, the Potency entry is “inactive”. On the same count and under the same terms, the value for `CCC(Cc1c(I)cc(I)c(N)c1I)C(=O)O` (stereo not given) was “inactive”. Turning to `COC(=O)CC(=O)OC`, the Potency result is “inactive”. Consider `O=C(CCCN1CCC(O)(c2ccc(Cl)cc2)CC1)c1ccc(F)cc1`, for which the Potency result is “inactive”.

The values above are taken from PubChem BioAssay (Tox21).
